Laboratory results as given in PubChem BioAssay (NCATS).
Results filed as inconclusive are left out. A number with no mark means an inactive call. The call rests on the fitted dose curve; in most records, active means well fitted curve in the direction sought with a large enough effect; inconclusive means small, poorly fitted or top-dose-only effect, or another doubt; inactive means no such curve, though single readings can be large; an effect the other way counts as inactive or inconclusive.

Assay: Drug repurposing screens with cells derived from glioblastoma tumor samples (AID 1345199); further: nearly all actives have a fitted effect of over 40% in size
Conditions: GBM patient neurospheres viability, ATP luminescence, 48 h; at 46.1 µM (top of the series); tumour line C
In short: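 Four patient lines of CD133+ GBM neurospheres were screened at several concentrations; hits were retested in those lines plus three slower-growing GBM lines, using 48-hour treatment and ATP-based viability.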
On the % scale 0 is the no-effect control and ±100 the full control effect.

Compound | activity, negative = cell killing [%]
CCCCC(F)(F)[C@@]1(O)CC[C@H]2[C@H](CC(=O)[C@@H]2CCCCCCC(=O)O)O1 | 12
O=C(Nc1cccc2c(=O)cc(-c3nn[nH]n3)oc12)c1ccc(OCCCCc2ccccc2)cc1 | 16
COc1ccnc(CS(=O)c2nc3ccc(OC(F)F)cc3[nH]2)c1OC (stereo not drawn) | -15.1

Assay: qHTS assay to identify inhibitors of the type 1 interferon - major histocompatibility complex class I in skeletal muscle: Counter screen cell viability and HiBit confirmation (AID 1347412); further: nearly all actives have a fitted effect of over 60% in size
Conditions: iHSKM muscle cells + IFN-b, HiBiT or CellTiter-Glo, 24 h; Viability; at 45.9 µM (top of the series)
In short: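 Myoblasts (C25cl48, HLA-B HiBiT) seeded in medium without dexamethasone, IFN-b 4 ng/ml added except unstimulated columns; 1 hr later compounds pinned (12-pt 1:3, top 46 uM final). Incubated 24 hrs, lysed 10 min, luminescence measured.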

Compound | activity change, negative = inhibition [%]
CNC(=O)c1cc(Oc2ccc(NC(=O)Nc3ccc(Cl)c(C(F)(F)F)c3)c(F)c2)ccn1 | 2.73
CC[C@H](CC#N)OC(=O)N[C@@H](C)c1cccc(NC(=O)Nc2ccc(-c3cnco3)c(OC)c2)c1 | -7.06
CC(C)(O)CC(=O)NCCn1ccc2ncnc(Nc3ccc(Oc4cccc(C(F)(F)F)c4)c(Cl)c3)c21 | -19.7
CNC(=O)c1ccc2c(C(=Nc3cccc(CN(C)C)c3)c3ccccc3)c(O)[nH]c2c1 | -1.9
Cc1ccccc1-n1c(Cn2nc(-c3cccc(O)c3)c3c(N)ncnc32)nc2cccc(C)c2c1=O | 7.45
